Laboratory results published in the supplement of paper PMC8728848.
Shown is part of a subset that was picked to be rich in the strongest signals.

B1: MAL (Maackia amurensis) (protein)
chain: SDELSFTINNFMPNQGDLLFQGVATVSPTGVLQLTSEENGQPLEYSVGRVLYTAPVRIWDSTTGAVASFSTSFTFVVKAARGASDGLAFFLAPPDSQIPSGSVSKYLGLFNNSNSDSSNQIVAVEFDTYFGHSYDPWDPNYRHIGIDVNGIESIKTVQWDWINGGVAFATITYLAPNKTLIASLVYPSNQTSFIVAASVDLKEILPEWVRVGFSAATGAPKAVETHDVRSWSFTSTLEANSPADVDN
B2: chitinase 3-like protein 2 (Homo sapiens) (protein)
chain: YKLVCYFTQWSQDRQEPGKFTPENIDPFLCSHLIYSFASIENNKVIIKDKSEVMLYQTINSLKTKNPKLKILLSIGGYLFGSKGFHPMVDSSTSRLEFINSIILFLRNHNFDGLDVSWIYPDQKENTHFTVLIHELAEAFQKDFTKSTKERLLLTAGVSAGRQMIDNSYQVEKLAKDLDFINLLSFDFHGSWEKPLITGHNSPLSKGWQDRGPSSYYNVEYAVGYWIHKGMPSEKVVMGIPTYGHSFTLASAETTVGAPASGPGAAGPITESSGFLAYYEICQFLKGAKITRLQDQQVPYAVKGNQWVGYDDVKSMETKVQFLKNLNLGGAMIWSIDMDDFTGKSCNQGPYPLVQAVKRSLGSL

Key:
Assay in all cases: glycan array binding signal (z-score within array); higher = stronger binding
Details in all cases: glycan notation: IUPAC condensed, linker removed
[1] = target: Fuc(a1-2)Gal(b1-3)GalNAc(b1-3)Gal
How it was run: (§1)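 Arrays were curated from the Consortium for Functional Glycomics database, 3228 in total, and kept only where the protein sequence was available. Binding is expressed as a within-array Z-score. This score was averaged across arrays of the same protein sequence at different concentrations or buffers and across linkers, and negative values can be read as non-binding.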

[2] = target: Fuc(a1-2)Gal(b1-4)[Fuc(a1-3)]GlcNAc
How it was run: as §1

[3] = target: Fuc(a1-2)[Gal(a1-3)]Gal(b1-4)[Fuc(a1-3)]GlcNAc
How it was run: as §1

[4] = target: Gal(b1-3)[Fuc(a1-4)]GlcNAc(b1-3)Gal(b1-4)GlcNAc
How it was run: as §1

[5] = target: Gal(b1-3)[Fuc(a1-4)]GlcNAc(b1-3)Gal(b1-4)[Fuc(a1-3)]GlcNAc
How it was run: as §1

[6] = target: Gal3S(b1-4)Glc
How it was run: as §1

[7] = target: Gal3S(b1-4)Glc6S
How it was run: as §1

[8] = target: Gal3S(b1-4)GlcNAc
How it was run: as §1

[9] = target: Gal3S(b1-4)GlcNAc6S
How it was run: as §1

[10] = target: Gal3S6S(b1-4)GlcNAc
How it was run: as §1

[11] = target: Gal6S(b1-4)GlcNAc
How it was run: as §1

[12] = target: GlcNAc(a1-3)Gal(b1-4)GlcNAc
How it was run: as §1

[13] = target: GlcNAc(b1-3)[GlcNAc(b1-6)]GalNAc
How it was run: as §1

[14] = target: GlcNAc(b1-4)[GlcNAc(b1-6)]GalNAc
How it was run: as §1

[15] = target: Man(a1-2)Man(a1-3)[Man(a1-2)Man(a1-6)]Man(a1-6)[Man(a1-3)[Man(a1-6)]Man(a1-6)]Man(b1-4)GlcNAc(b1-4)GlcNAc
How it was run: as §1

[16] = target: Neu5Ac(a2-3)GalNAc
How it was run: as §1

[17] = target: Neu5Ac(a2-3)GalNAc(b1-4)GlcNAc
How it was run: as §1

[18] = target: Neu5Ac(a2-3)[GalNAc(b1-4)]Gal(b1-4)Glc
How it was run: as §1

[19] = target: Neu5Ac(a2-6)Gal(b1-4)Glc
How it was run: as §1

[20] = target: Neu5Gc(a2-3)Gal(b1-4)[Fuc(a1-3)]GlcNAc
How it was run: as §1

[21] = target: Fuc(a1-2)Gal(b1-4)[Fuc(a1-3)]GalNAc(b1-3)Gal(b1-4)[Fuc(a1-3)]GlcNAc
How it was run: as §1

[22] = target: Fuc(a1-3)[GalNAc(b1-4)]Gal(b1-4)GlcNAc
How it was run: as §1

[23] = target: Gal(b1-3)[GlcNAc(b1-6)]GlcNAc
How it was run: as §1

[24] = target: Gal(b1-4)GlcNAc(b1-3)Gal(b1-4)[Fuc(a1-3)]GlcNAc(b1-3)Gal(b1-4)[Fuc(a1-3)]GlcNAc
How it was run: as §1

[25] = target: GalNAc(b1-4)GlcNAc
How it was run: as §1

[26] = target: GlcNAc(b1-3)Gal(b1-3)GalNAc
How it was run: as §1

[27] = target: GlcNAc(b1-4)GlcNAc(b1-4)GlcNAc(b1-4)GlcNAc(b1-4)GlcNAc
How it was run: as §1

[28] = target: GlcNAc(b1-4)GlcNAc(b1-4)GlcNAc(b1-4)GlcNAc(b1-4)GlcNAc(b1-4)GlcNAc
How it was run: as §1

[29] = target: Neu5Ac(a2-3)Gal(b1-3)[Neu5Ac(a2-3)Gal(b1-4)]GlcNAc
How it was run: as §1

[30] = target: Neu5Ac(a2-3)Gal(b1-4)Glc
How it was run: as §1

[31] = target: Neu5Ac(a2-3)Gal(b1-4)GlcNAc(b1-3)Gal(b1-4)GlcNAc
How it was run: as §1

[32] = target: Neu5Ac(a2-3)Gal(b1-4)GlcNAc(b1-3)Gal(b1-4)GlcNAc(b1-3)Gal(b1-4)GlcNAc
How it was run: as §1

[33] = target: Neu5Ac(a2-8)Neu5Ac(a2-8)Neu5Ac(a2-8)Neu5Ac(a2-3)[GalNAc(b1-4)]Gal(b1-4)Glc
How it was run: as §1

[34] = target: Neu5Gc(a2-3)Gal(b1-4)GlcNAc
How it was run: as §1

Binder	glycan array binding signal (z-score) [1]	glycan array binding signal (z-score) [2]	glycan array binding signal (z-score) [3]	glycan array binding signal (z-score) [4]	glycan array binding signal (z-score) [5]	glycan array binding signal (z-score) [6]	glycan array binding signal (z-score) [7]	glycan array binding signal (z-score) [8]	glycan array binding signal (z-score) [9]	glycan array binding signal (z-score) [10]	glycan array binding signal (z-score) [11]	glycan array binding signal (z-score) [12]	glycan array binding signal (z-score) [13]	glycan array binding signal (z-score) [14]	glycan array binding signal (z-score) [15]	glycan array binding signal (z-score) [16]	glycan array binding signal (z-score) [17]	glycan array binding signal (z-score) [18]	glycan array binding signal (z-score) [19]	glycan array binding signal (z-score) [20]	glycan array binding signal (z-score) [21]	glycan array binding signal (z-score) [22]	glycan array binding signal (z-score) [23]	glycan array binding signal (z-score) [24]	glycan array binding signal (z-score) [25]	glycan array binding signal (z-score) [26]	glycan array binding signal (z-score) [27]	glycan array binding signal (z-score) [28]	glycan array binding signal (z-score) [29]	glycan array binding signal (z-score) [30]	glycan array binding signal (z-score) [31]	glycan array binding signal (z-score) [32]	glycan array binding signal (z-score) [33]	glycan array binding signal (z-score) [34]
B1	-0.382	0.544	-0.348	-0.428	-0.272	4.98	4.51	4.96	5.35	0.345	-0.066	-0.353	-0.374	-0.221	-0.305	-0.392	-0.416	-0.394	0.057	-0.371														
B2	-0.164											-0.271									-0.22	-0.196	-0.209	-0.183	2.63	-0.22	7.67	9.06	-0.116	-0.233	-0.269	-0.127	1.51	0.093
